Compound activity from PubChem.
In the library only some 4.8% were active in any assay of this set; here they are far more common.
CSC inhib = cancer stem cell viability inhibitors, primary screen, luminescence; cancer stem cell-like cells viability; inhibition, % at 7.5 µM; 300,000 tested, 1.1% active; in the data active = inhibition above about 75%; inconclusive = no clear call, values can overlap the other calls; tested in HMLE shEcad cells
MPTP block = mitochondrial permeability transition pore inhibitors, primary screen, biochemical, isolated mouse mitochondria, absorbance; 360,000 tested, 1.4% active; Ca2+ swelling absorbance, 30 min; inhibition, % at 10 µM;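 active = inhibition of 50% or more, scaled per plate between neutral and stimulator controls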;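 note: 0% = DMSO wells given calcium and 100% = 1 mM EGTA wells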
Mdm2 MdmX PPI = inhibitors of human Mdm2-MdmX association, primary screen, cell-based, luminescence, split luciferase, SaOS-2, uHTS | inhibition, % at 8 µM | AID 485346, 2010 | SaOS-2 split-luciferase Mdm2/MdmX complementation | 330,000 tested, 3% active;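 active = inhibition of at least 50% at 8 µM in the primary screen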
Beta apoptosis = inhibitors of cytokine-induced beta cell apoptosis, primary screen, luminescence | INS-1E cytokine-induced death, ATP luminescence, 48 h; percent of positive-control rescue, neutral wells zero | protection from apoptosis, % (test concentration not listed) | 300,000 tested, 0.8% active | AID 435005, 2010;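 active = Every replicate reaches about 75%, or at least half do and their mean reaches it too, limit read from the data; inconclusive = At least half of replicates reach the limit but their mean does not; inactive = Under half of replicates reach the limit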;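 note: 0% = cytokine-treated negative control wells and 100% = positive control rescue; higher means more ATP so stronger rescue from cytokine killing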
Calb FLC = C. albicans growth inhibition with fluconazole, primary screen, CaCi-2 strain, Alamar Blue fluorescence. C. albicans CaCi-2 (fluconazole-resistant clinical isolate) + fluconazole, 48 h. AID 1979, 2009. growth inhibition, % (test concentration not listed). 300,000 tested, 0.57% active;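 active = growth inhibition above about 58% in most replicates, limit read from the data, passing the limit was not always enough; inconclusive = exactly half the replicates above a set limit; inactive = most replicates below a set limit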;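 note: all wells also contain fluconazole at 8 µg/ml as a sub-toxic cotreatment; 0% = median of DMSO wells and 100% = median of geldanamycin control wells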
Mdm2-MdmX conf = Mdm2-MdmX complex disruptors, retested hits, confirmation, luminescence, single concentration. shares compounds with Mdm2 MdmX PPI. Mdm2-MdmX binding, luminescent assay. inhibition, % at 8 µM. 10,000 tested, 55% active. AID 489028, 2010; in the data active = inhibition above about 40%
FLuc counter = full-length luciferase signal inhibition, confirmation, counter-screen for Mdm2/MdmX interaction inhibitor project, cell-based, single concentration, SaOS-2; shares compounds with Mdm2 MdmX PPI; inhibition, % at 8 µM; 6,200 tested, 77% active; SaOS-2 full-length luciferase counterscreen, luminescence;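 active = mean inhibition at 8 µM reaching about 37%, which flags the compound as non-specific, limit read from the data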;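 note: p53-null SaOS-2 cells with luciferase driven by a doxycycline-inducible promoter; compound on cells about two nights before reading with doxycycline added after day one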
Starred values were filed as active, the others as inactive; ? = inconclusive; · = not tested or not shown.

SMILES	CSC inhib	MPTP block	Mdm2 MdmX PPI	Beta apoptosis	Calb FLC	Mdm2-MdmX conf	FLuc counter
O=C(OCc1ccccc1)N1CCC2CC1c1c2cccc1N1CCOCC1 (stereo unspecified)	·	0	·	·	·	·	·
Cc1ccc2nc3n(c(=O)c2c1)-c1ccc(Cl)cc1C(=O)NC3CC(C)C (stereo unspecified)	·	·	14	-5	·	·	·
COC(=O)c1[nH]c2ccc(Cl)cc2c1NC(=O)CN1CCc2cc(OC)c(OC)cc2C1	-13	7	42	4	6	·	·
COc1ccc(C2c3ccc4ccccc4c3Oc3ncn(CCO)c(=N)c32)cc1 (stereo unspecified)	35	-2	97*	3	27	51*	76*
COc1ccc(N2C(c3ccsc3)=Cc3cc4c(cc3C2c2c[nH]c3ccccc23)OCO4)cc1 (stereo unspecified)	·	2	·	·	·	·	·
O=C(CCc1ccccc1)NNC(=O)Cc1ccccc1	-20	0	2	0	-20	·	·
CSc1ccccc1OCc1cc(C(=O)NCCC2=CCCCC2)no1	2	1	52*	-7	-2	8	·
CC(C)(C)OC(=O)N1CCc2onc(-c3ccccc3[N+](=O)[O-])c2C1=O	·	0	·	·	·	·	·
COc1ccc(-n2ncc3c(N4CCN(Cc5ccccc5)CC4)ncnc32)cc1	37	1	85*	5	56	64*	77*
COc1cc(OC)c2c(-c3cccc(-c4sccc4C(C)=O)c3)cc(=O)oc2c1	·	0	72*	·	·	55*	55*
CCCC(=O)NC(c1ccc(OC)cc1)c1ccc2cccnc2c1O (stereo unspecified)	119*	2	82*	97*	102*	78*	50*
CCOc1ccc2nc(NC3=NC(c4ccc(OC)cc4)CC(=O)N3)nc(C)c2c1 (stereo unspecified)	76*	2	98*	46	0	39	31
Cc1ccccc1-c1noc(-c2ccc(Cl)cc2)n1	-4	-2	-133	3	-4	·	·
COc1cccc(/C=N\NC(=O)c2ccc(Cn3cc(Br)c([N+](=O)[O-])n3)o2)c1O	-8	-2	59*	96*	102*	74*	43*
COc1cccc(NC(=O)CN(C)C(=O)C(CCSC)NC(=O)c2ccco2)c1 (stereo unspecified)	·	0	-30	0	·	·	·
O=C(NCc1ccccc1)C(c1ccc(-c2ccccc2)cc1)N1CCN(c2ccccc2F)CC1 (stereo unspecified)	·	0	·	·	·	·	·
CCN1C(=O)[C@@H]2[C@@H](c3ccc(-c4ccc(Cl)c(Cl)c4)c(OC)c3)N3CCC[C@@]3(C(=O)OC)[C@@H]2C1=O	27	0	67*	-2	·	23	·
COc1ccc(O)c(-c2cc(-c3ccccc3Cl)[nH]n2)c1	·	5	-4	·	-3	·	·
CCN(CC)Cc1c(O)ccc2c1O/C(=C\C=C\c1ccccc1)C2=O	109*	3	98*	105*	15	71*	25
Cc1cc(C)cc(OCc2nc3ncc(Br)cc3[nH]2)c1	39	0	81*	48	-20	74*	31
CCc1cc2c(COC(=O)CCNS(=O)(=O)c3cccc(C(F)(F)F)c3)cc(=O)oc2cc1O	30	1	83*	3	·	-12	·
COc1ccc(CNc2ncnc3c2[nH]c2cc(OC)c(OC)cc23)cc1	6	14	21	-2	-10	·	·
CCCCCC(=O)N[C@@H](c1ccccc1)[C@@H](O)C(=O)O[C@H]1C[C@@]2(O)[C@@H](OC(=O)c3ccccc3)C3[C@](C)(C(=O)[C@H](OC(C)=O)C(=C1C)C2(C)C)[C@@H](O)C[C@H]1OC[C@@]31OC(C)=O (stereo partly specified)	56	-1	72*	15	1	74*	43*
C=CCN(CC=C)C(=O)C1CCN(S(=O)(=O)c2ccc(N3CCCC3=O)cc2)CC1	-16	-1	15	-3	2	·	·
Cc1ccc(OCC(O)Cn2c(=N)n(CCN3CCCCC3)c3ccccc32)cc1 (stereo unspecified)	23	-5	69*	28	1	58*	47*
SMILES	CSC inhib	MPTP block	Mdm2 MdmX PPI	Beta apoptosis	Calb FLC	Mdm2-MdmX conf	FLuc counter
C=CCSc1nc2ccccc2n1C(=O)/C=C/c1ccc(OC)c(OC)c1	5	0	·	68	3	·	·
COc1ccc(-c2oc(=O)c3cc(OC)c(OC)cc3c2C#C[C@]2(O)CC[C@H]3[C@@H]4CCc5cc(OC)ccc5[C@H]4CC[C@@]32C)cc1	0	-1	70*	-2	·	10	·
COc1ccc(CN(C(=O)c2ccc(-c3ccccc3)[nH]2)C(C(=O)NC(C)(C)C)c2ccncc2)cc1 (stereo unspecified)	24	-2	52*	-5	18	38	83*
C=CCN(C(=O)CCC(=O)Nc1cc(C)on1)C(C(=O)NC1CCCC1)c1ccc(C)cc1 (stereo unspecified)	3	1	-14	-10	13	·	·
CC(=O)N1CCOCCOCCOCC1	-11	0	-4	-4	-4	·	·
CC(C)CCNC(=O)C(=O)NCc1ccccc1	-5	0	8	-2	-3	·	·
CC[C@]1(C(=O)OC)[C@H]2C(=O)N(Cc3ccccc3)C(=O)[C@H]2[C@H]2CN=C(SCc3ccc(C)cc3)N21	·	-1	93*	·	·	88*	49*
CC(=O)c1ccc(NC(=O)CSc2nc(C3CC3)nc3ccccc23)cc1	16	1	64*	6	-3	39	·
Cc1nnc2c3ccccc3c(-c3ccc(O)cc3)nn12	3	2	66*	-6	-8	33	62*
CC(C)C[C@@H]1NC(=O)[C@H](Cc2ccccc2)N(C)C(=O)[C@H](C)NC(=O)c2ccccc2NC(=O)[C@H](Cc2ccc(O)cc2)N(C)C1=O	-8	-1	75*	·	-1	57*	71*
COc1ccc(-n2c(=S)[nH]c3cc(C(=O)NCc4ccco4)ccc3c2=O)cc1OC	·	0	-17	-10	-2	·	·
C=C(C)CCC1(C)NC(=O)N(c2ccccc2)N1 (stereo unspecified)	9	3	15	-1	9	·	·
Nc1nc(=S)c2[nH]c(=S)[nH]c2[nH]1	·	-2	·	·	·	·	·
COC(=O)c1c(-c2ccc(OC)cc2)sc2ccc(N3CCOCC3)cc12	43	5	57*	8	·	-13	·
O=S(=O)(c1ccc(Br)cc1)N1CCN(c2cc(-c3ccccc3)nc3ncnn23)CC1	-22	1	21	11	10	·	·
C=CCNC(=O)C1CC(=O)N(c2ccc(OCC(=O)Nc3cccc(OC)c3)cc2)C1 (stereo unspecified)	-3	0	3	4	12	·	·
COc1ccc(OCc2cc(=O)[nH]c3ccccc23)cc1	6	0	10	3	52	·	·
CCN(CC)CCn1c2ccccc2c2nc3ccc([N+](=O)[O-])cc3cc21	40	-2	78*	35	4	77*	57*
CCC(C)Nc1nc(-c2cccc(OC)c2O)nc2ccccc12 (stereo unspecified)	60	38	35	-11	-5	·	·
